Bioassay records from PubChem BioAssay.
The entries come from a sample that favours hits as a whole.
CBX7 inh: inhibitors of human CBX7 binding to H3K27me3 peptide; O95931; AlphaScreen His6-CBX7 / biotin-H3K27me3 peptide binding; active compounds read low; normalised signal (fraction of DMSO) (no concentration beside the values); actives 1.1% (n = 66,000); AID 1224903; in the data active means normalised signal below about 0.5
Target sequence (O95931 whole entry, looked up): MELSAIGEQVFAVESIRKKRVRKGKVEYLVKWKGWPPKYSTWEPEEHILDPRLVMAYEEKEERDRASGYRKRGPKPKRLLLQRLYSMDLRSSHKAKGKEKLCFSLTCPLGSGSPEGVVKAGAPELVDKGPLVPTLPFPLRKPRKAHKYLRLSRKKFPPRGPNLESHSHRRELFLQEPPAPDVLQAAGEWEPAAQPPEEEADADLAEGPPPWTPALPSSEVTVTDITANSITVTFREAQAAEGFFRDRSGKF
Active calls of the source: *; ! = not active in a repeat.

SMILES	CBX7 inh
CC1CCN(C(=O)c2c[nH]c3ccc(S(=O)(=O)N4CCOCC4)cc3c2=O)CC1	1
CCc1nnc(NC(=O)c2ccc(S(=O)(=O)N(CCC#N)CCC#N)cc2)o1	0.056*
COc1cc(C(=O)Nc2ccccn2)cc(OC)c1OC	1.1
CCOc1ccc(NC2c3ccccc3C(=O)N2Cc2ccccc2Cl)cc1 (stereo not given)	0.7
Cc1ccc(Cn2c(=O)n(CCCCCC(=O)NCc3ccccc3)c(=O)c3sccc32)cc1	1
COc1ccccc1-c1nnc(NC(=O)c2ccc(S(=O)(=O)N3CCOCC3)cc2)o1	0.63
CCCCN(C)S(=O)(=O)c1ccc(C(=O)Nc2nc(-c3ccccn3)cs2)cc1	0.098*
COc1ccc(NC2c3ccccc3C(=O)N2c2ccc(Cl)cc2)cc1 (stereo not given)	0.42*
COc1ccc(NC(=O)c2ccc3c(c2)C(=O)N(c2cccc(C)c2)C3=O)cc1	0.82
Cc1ccc(-c2nnc(Nc3cccc(O)c3)c3ccccc23)cc1	0.42*
O=[N+]([O-])c1ccc(-c2nc(-c3ccccc3)c(-c3ccc(F)cc3)[nH]2)cc1	0.66
O=C(O)CCc1nn2c(-c3ccccc3)c(-c3ccccc3)nc2[nH]c1=O	1.1
O=C(Nc1ccc(F)cc1)C1CC(=O)N(c2ccc(Cl)cc2)C1 (stereo not given)	0.99
CN(C)CCNC(=O)c1ccc2c(c1)N(Cc1ccc(C(F)(F)F)cc1)C(=O)c1ccccc1S2	1.6
Nc1c2c(nc3sc4c(c13)CCCCC4)CCCCC2	0.95
O=C(Nc1nccs1)c1ccc(S(=O)(=O)N2CCOCC2)cc1	1.1
CCOC(=O)c1cnc2ccccc2c1Nc1ccc(OC)c(OC)c1	0.93
COc1cccc(CNC(=O)Cc2cn(C)c3ccccc23)c1	0.98
CCOc1ccc2nc(N3CCC(C(=O)N4CCN(c5cccc(Cl)c5)CC4)CC3)sc2c1	1
CCN1CCCC1CNc1cc(C)nc2c(-c3ccccc3OC)c(C)nn12 (stereo not given)	0.93
O=C(Nc1ccc2c(c1)OCO2)[C@H](CSCc1ccccc1)N1Cc2ccccc2C1=O	0.71
Cc1ccc2c(Cl)c(C(=O)N(Cc3ccc(C(C)C)cc3)C3CCS(=O)(=O)C3)sc2c1 (stereo not given)	0.84
CCOc1ccc(-c2cc(C(=O)NCCCN(C)Cc3ccccc3)c3ccccc3n2)cc1	1.1
CCn1c2ccccc2c2nnc(SCC(=O)NC(C)c3ccccc3)nc21 (stereo not given)	0.81
O=C(Nc1ccc2oc(-c3ccc(Cl)cc3)nc2c1)c1ccccc1	0.98
SMILES	CBX7 inh
Cc1ccccc1C(=O)NCCc1cc2c(C)ccc(C)c2[nH]c1=O	1.1
c1ccc(-c2nnc3ccc(N4CCCC4)nn23)cc1	0.94
c1ccc(-c2nnc(Nc3ccccn3)c3ccccc23)cc1	0.9
Cc1ccc2c(c1)N(C(C)C(=O)NCc1ccccc1)C(=O)CO2 (stereo not given)	1
Cc1ccc(NC(=O)c2cc(-c3cccs3)nc3ccccc23)cc1F	1.1
Cc1ccc(C)c(N(C)C(=O)CCc2nc(-c3ccccc3F)no2)c1	0.99
Cc1ccc(S(=O)(=O)Nc2ccccc2CNc2cccc3cccnc23)cc1	0.92
CCCCNC(=O)CC(C(=O)N1CCc2ccccc21)n1ccnc1 (stereo not given)	1
O=C(C1CCC1)N1CCc2cc(S(=O)(=O)NCCN3CCC(Cc4ccccc4)CC3)ccc21	0.9
COc1ccccc1NS(=O)(=O)c1ccc2c(c1)CCN2C(C)=O	1.1
COc1ccccc1Nc1nc(-c2ccncc2)nc2ccccc12	0.33*
CCCCNC(=O)CN1C(=O)COc2ccc(C(C)(C)C)cc21	0.93
Cc1ccc(Nc2nc(-c3c(C)nc4sccn34)cs2)c(C)c1	0.42*!
COc1ccc(NC(=O)C(Cc2ccccc2)NS(=O)(=O)c2cccc3cccnc23)cc1 (stereo not given)	1
CC1CCN(c2nc3ccc(C(=O)NC4CC4)cc3s2)CC1	0.97
CCS(=O)(=O)NC(C)C(c1cccs1)N1CCN(c2ccc(OC)cc2)CC1 (stereo not given)	0.83
CCOC(=O)c1cnc2ccc(OCC)cc2c1N1CCCC1	0.9
CCN(CCCNC(=O)Cc1cn(C)c2ccccc12)c1cccc(C)c1	0.32*
CCC1=Nc2cc(C(=O)N3CCN(CC)CC3)ccc2Sc2ccc(C)cc21	0.84
Cc1ccc(OCCSc2nc3ccccc3[nH]2)c(C(C)C)c1	1.1
COc1ccc(OC)c(Nc2nc(-c3ccc(C)cc3)cs2)c1	0.77
Cc1ccc2c(c1)c1c(n2CC(O)CN2CCCCC2C)CCCC1 (stereo not given)	0.82
COc1ccc(-c2noc(COc3ccc(C)cc3Br)n2)cc1OC	1.3
O=C(Nc1ccc2[nH]c(=O)[nH]c2c1)C1COc2ccccc2O1 (stereo not given)	1
O=C(C1=CCN(S(=O)(=O)c2ccccc2)CC1)N1CCCCCC1	1
SMILES	CBX7 inh
COc1ccccc1CN1C(=O)CCC1(C)C(=O)NC1CCCCCCC1 (stereo not given)	1
O=C(Cn1ncc2c1-c1ccccc1OC2)Nc1ccc(F)cc1F	0.89
N#Cc1nc(-c2ccc(F)cc2)oc1N1CCCCCC1	0.79
NS(=O)(=O)c1ccc(CNC2CC(=O)N(c3ccc(Cl)cc3)C2=O)cc1 (stereo not given)	1
COc1ccc(-c2nc3ccccn3c2Nc2ccc3c(c2)OCO3)cc1	0.9
c1ccc(Nc2c(-c3ccccn3)nc3ccccn23)cc1	0.24*
Fc1ccc(-c2cc(C(F)(F)F)n3ncnc3n2)cc1	0.47*
N#Cc1nc(COc2ccccc2)oc1N1CCCCCC1	0.46*
Cc1cc(C)cc(-n2ccnc2SCC(=O)Nc2ccc(F)cc2F)c1	0.73
Cc1cc(NC(=O)C2(S(=O)(=O)c3ccc(Cl)cc3)CC2)ccc1Br	1.1
COc1ccccc1NC(=O)Cn1cnc2c(nnn2Cc2ccc(F)cc2)c1=O	0.91
CC1=C(C(=O)Nc2ccc(C)cn2)C(c2cccc(Br)c2)C2=C(CCCC2=O)N1 (stereo not given)	1.3
Cc1ccc(CCNC(=O)CN2C(=O)COc3ccc(C(C)(C)C)cc32)cc1	0.82
O=C(Nc1nnc(-c2cccs2)o1)c1ccc(S(=O)(=O)N2CCCC2)cc1	0.13*
CC1CN(S(=O)(=O)c2ccc(C(=O)Nc3nnc(-c4cccs4)o3)cc2)CC(C)O1 (stereo not given)	0.77
COc1ccc2c(c1)CCc1sc(NC(=O)c3ccc(OC)c(OC)c3)nc1-2	1
COC(=O)c1c[nH]n2c(=O)c(Cc3cccc(C)c3)c(C)nc12	1.1
Cc1ccc(CCNC(=O)CN2C(=O)CC(C)(C)Sc3ccccc32)cc1	1
O=C(Nc1nnc(-c2cccs2)o1)c1ccc(S(=O)(=O)N2CCCCC2)cc1	0.83
CCCN1CCN(CCCNC(=O)C2CCCN(c3nc4ccc(OCC)cc4s3)C2)CC1 (stereo not given)	1
CC(=O)c1cccc(NC(=O)c2cnn3c(C(F)(F)F)cc(-c4ccc(C)cc4)nc23)c1	0.94
Cc1ccccc1OCc1nc(C#N)c(NCc2ccc3c(c2)OCO3)o1	0.91
Oc1cccc2ccc(Nc3ccccn3)nc12	0.0087*
COc1ccccc1CNc1nc(-c2ccccc2F)nc2ccccc12	0.32*
O=C(CCC1CCCCC1)Nc1ccc(S(=O)(=O)Nc2cnc3ccccc3n2)cc1	1.1
O=S(=O)(c1ccccc1)N1CCN(c2ccc3nnc(-c4ccccc4)n3n2)CC1	0.1*
O=C(CCc1nc(-c2ccccc2F)no1)N1CCC(N2CCCCC2)CC1	1
CCn1c(C(=O)N2CCC(C(=O)NCCC3=CCCCC3)CC2)cc2sccc21	0.75
O=C(NCCCn1ccnc1)c1cc(-c2ccco2)on1	0.42*
COc1ccc(N2CCN(CCCNC(=O)c3csc4c3CCCC4)CC2)cc1	0.75
